From article PMC7862700, “An all-to-all approach to the identification of sequence-specific readers for epigenetic DNA modifications on cytosine”

How the values were obtained:
Assay in all cases: DAPPL (digital affinity profiling via proximity ligation, sequencing); 10 mM Tris-HCl pH 7.5, 50 mM NaCl, 1 mM DTT, 4% glycerol, room temperature, 30 min; GST-TFs on glutathione beads, 16-mer random dsDNA library, 0.1% formaldehyde crosslink after washing; high values mean tight binding
FEV = molecular target: T1, FEV (Homo sapiens, UniProt Q99581 1-238); settings: protein: recombinant; tags: N-terminal GST; dsDNA, one strand shown
T1 sequence: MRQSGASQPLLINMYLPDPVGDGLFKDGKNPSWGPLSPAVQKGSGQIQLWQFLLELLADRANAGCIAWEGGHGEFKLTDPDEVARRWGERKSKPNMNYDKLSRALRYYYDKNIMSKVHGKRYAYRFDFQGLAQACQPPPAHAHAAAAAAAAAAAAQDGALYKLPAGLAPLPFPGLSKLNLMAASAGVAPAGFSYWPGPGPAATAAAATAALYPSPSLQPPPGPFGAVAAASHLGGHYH
Method in brief: (§1)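 Sequencing on an Illumina NextSeq500 followed washing, crosslinking with 0.1% formaldehyde, proximity ligation (BsaI/T4 ligase, 1 h, 37 °C) and PCR amplification of pools that had been incubated for 30 min at room temperature with 200 nmole of a random double-stranded 16-mer DNA library in Tris/NaCl/DTT/glycerol buffer. Each pool held DNA-barcoded human transcription factors, expressed in yeast as GST fusions and captured on glutathione beads, plus a tag-only sample. Binding signal is a hexamer's read frequency for a factor divided by its frequency in the tag-only sample.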

ETV5 = ETV5 (Homo sapiens, UniProt P41161 1-510); settings: protein: recombinant; tags: N-terminal GST; dsDNA, one strand shown
Method in brief: as §1

HSF1 = HSF1 (Homo sapiens, UniProt Q00613 1-529); settings: protein: recombinant; tags: N-terminal GST; chain copies: 3; dsDNA, one strand shown
Method in brief: as §1

SPIC = molecular target: T2, SPIC (Homo sapiens, UniProt Q8N5J4 1-248); settings: protein: recombinant; tags: N-terminal GST; dsDNA, one strand shown
T2 sequence: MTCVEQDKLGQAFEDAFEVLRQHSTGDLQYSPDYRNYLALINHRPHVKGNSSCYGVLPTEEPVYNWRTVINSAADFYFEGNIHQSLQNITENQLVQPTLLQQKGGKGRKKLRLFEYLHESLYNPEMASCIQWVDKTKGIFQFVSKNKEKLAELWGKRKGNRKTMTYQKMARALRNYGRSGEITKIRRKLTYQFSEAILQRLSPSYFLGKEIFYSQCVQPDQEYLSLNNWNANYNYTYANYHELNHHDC
Method in brief: as §1

ELF4 = ELF4 (Homo sapiens, UniProt Q99607 1-663); settings: protein: recombinant; tags: N-terminal GST; dsDNA, one strand shown
Method in brief: as §1

ELK4 = molecular target: T3, ELK4 (Homo sapiens, UniProt P28324-2 1-405); settings: protein: recombinant; tags: N-terminal GST; dsDNA, one strand shown
T3 sequence: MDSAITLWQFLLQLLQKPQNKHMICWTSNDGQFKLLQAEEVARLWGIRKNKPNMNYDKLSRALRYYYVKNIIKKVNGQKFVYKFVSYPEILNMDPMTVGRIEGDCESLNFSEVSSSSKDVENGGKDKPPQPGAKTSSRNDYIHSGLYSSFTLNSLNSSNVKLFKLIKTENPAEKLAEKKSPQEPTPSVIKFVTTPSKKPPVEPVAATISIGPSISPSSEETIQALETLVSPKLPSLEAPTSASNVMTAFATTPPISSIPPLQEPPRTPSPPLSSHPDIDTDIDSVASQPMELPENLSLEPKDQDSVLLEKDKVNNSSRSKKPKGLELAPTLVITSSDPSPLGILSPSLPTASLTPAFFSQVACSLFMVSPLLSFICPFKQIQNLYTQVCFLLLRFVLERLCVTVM
Method in brief: as §1

ETV2 = molecular target: T4, ETV2 (Homo sapiens, UniProt O00321 1-342); settings: protein: recombinant; tags: N-terminal GST; dsDNA, one strand shown
T4 sequence: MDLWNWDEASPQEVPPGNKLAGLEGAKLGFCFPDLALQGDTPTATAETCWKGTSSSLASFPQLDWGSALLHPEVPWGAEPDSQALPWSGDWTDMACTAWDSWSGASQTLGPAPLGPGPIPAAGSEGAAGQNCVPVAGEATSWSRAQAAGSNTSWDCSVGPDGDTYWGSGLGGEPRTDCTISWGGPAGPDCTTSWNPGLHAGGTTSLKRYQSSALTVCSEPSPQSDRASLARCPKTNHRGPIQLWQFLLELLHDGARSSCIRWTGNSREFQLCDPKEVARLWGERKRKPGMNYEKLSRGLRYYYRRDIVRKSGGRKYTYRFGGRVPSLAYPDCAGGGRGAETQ
Method in brief: as §1

ELF3 = molecular target: T5, ELF3 (Homo sapiens, UniProt P78545 1-371); settings: protein: recombinant; tags: N-terminal GST; dsDNA, one strand shown
T5 sequence: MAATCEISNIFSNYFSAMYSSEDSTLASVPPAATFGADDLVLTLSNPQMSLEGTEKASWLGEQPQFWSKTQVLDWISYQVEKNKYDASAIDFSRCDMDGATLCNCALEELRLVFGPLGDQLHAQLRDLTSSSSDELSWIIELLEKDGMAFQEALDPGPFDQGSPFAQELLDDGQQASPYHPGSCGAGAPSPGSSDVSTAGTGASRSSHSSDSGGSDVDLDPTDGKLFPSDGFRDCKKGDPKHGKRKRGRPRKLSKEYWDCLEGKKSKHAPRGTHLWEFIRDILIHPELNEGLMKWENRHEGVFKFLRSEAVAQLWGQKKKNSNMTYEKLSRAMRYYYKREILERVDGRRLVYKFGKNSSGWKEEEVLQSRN
Method in brief: as §1

ETV1 = ETV1 (Homo sapiens, UniProt P50549 1-477); settings: protein: recombinant; tags: N-terminal GST; dsDNA, one strand shown
Method in brief: as §1

ERF = molecular target: T6, ERF (Homo sapiens, UniProt P50548 1-548); settings: protein: recombinant; tags: N-terminal GST; dsDNA, one strand shown
T6 sequence: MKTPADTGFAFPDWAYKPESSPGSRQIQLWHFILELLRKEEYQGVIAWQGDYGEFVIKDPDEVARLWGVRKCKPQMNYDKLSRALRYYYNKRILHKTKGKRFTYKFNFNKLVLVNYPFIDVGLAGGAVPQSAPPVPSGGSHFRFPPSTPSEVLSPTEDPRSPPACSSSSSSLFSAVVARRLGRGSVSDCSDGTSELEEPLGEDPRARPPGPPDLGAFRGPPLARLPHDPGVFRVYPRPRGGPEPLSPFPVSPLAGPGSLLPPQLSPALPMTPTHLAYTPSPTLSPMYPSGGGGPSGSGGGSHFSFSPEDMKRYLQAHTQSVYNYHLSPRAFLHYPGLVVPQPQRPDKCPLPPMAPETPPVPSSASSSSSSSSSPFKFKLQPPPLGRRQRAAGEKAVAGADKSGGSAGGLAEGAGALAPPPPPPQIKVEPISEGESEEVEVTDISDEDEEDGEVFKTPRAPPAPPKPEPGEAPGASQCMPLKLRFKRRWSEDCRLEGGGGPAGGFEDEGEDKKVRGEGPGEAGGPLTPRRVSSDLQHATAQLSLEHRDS
Method in brief: as §1

ETV3L = molecular target: T7, ETV3L (Homo sapiens, UniProt Q6ZN32 1-361); settings: protein: recombinant; tags: N-terminal GST; dsDNA, one strand shown
T7 sequence: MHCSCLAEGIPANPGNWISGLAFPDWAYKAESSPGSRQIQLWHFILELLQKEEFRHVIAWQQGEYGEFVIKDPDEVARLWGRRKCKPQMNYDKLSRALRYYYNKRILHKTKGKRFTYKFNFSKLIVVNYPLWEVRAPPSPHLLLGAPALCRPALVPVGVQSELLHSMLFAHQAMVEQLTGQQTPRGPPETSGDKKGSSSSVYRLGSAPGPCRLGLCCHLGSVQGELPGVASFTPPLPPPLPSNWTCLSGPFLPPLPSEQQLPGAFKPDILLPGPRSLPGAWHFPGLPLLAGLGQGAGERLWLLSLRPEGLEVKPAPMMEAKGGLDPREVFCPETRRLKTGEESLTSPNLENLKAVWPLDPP
Method in brief: as §1

ETS2 = molecular target: T8, ETS2 (Homo sapiens, UniProt P15036 1-469); settings: protein: recombinant; tags: N-terminal GST; dsDNA, one strand shown
T8 sequence: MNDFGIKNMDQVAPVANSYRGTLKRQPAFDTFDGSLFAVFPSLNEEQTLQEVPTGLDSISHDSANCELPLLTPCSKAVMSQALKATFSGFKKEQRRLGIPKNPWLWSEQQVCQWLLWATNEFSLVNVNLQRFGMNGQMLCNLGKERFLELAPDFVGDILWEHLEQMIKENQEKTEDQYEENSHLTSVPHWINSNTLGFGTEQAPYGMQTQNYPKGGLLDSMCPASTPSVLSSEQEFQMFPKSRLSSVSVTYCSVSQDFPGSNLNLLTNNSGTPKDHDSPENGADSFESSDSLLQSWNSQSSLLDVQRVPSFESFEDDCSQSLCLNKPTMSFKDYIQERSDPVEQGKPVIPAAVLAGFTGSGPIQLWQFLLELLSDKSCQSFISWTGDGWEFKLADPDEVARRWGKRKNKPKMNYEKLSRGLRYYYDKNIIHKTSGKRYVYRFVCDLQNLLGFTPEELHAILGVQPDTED
Method in brief: as §1

SPDEF = molecular target: T9, SPDEF (Homo sapiens, UniProt O95238 1-335); settings: protein: recombinant; tags: N-terminal GST; dsDNA, one strand shown
T9 sequence: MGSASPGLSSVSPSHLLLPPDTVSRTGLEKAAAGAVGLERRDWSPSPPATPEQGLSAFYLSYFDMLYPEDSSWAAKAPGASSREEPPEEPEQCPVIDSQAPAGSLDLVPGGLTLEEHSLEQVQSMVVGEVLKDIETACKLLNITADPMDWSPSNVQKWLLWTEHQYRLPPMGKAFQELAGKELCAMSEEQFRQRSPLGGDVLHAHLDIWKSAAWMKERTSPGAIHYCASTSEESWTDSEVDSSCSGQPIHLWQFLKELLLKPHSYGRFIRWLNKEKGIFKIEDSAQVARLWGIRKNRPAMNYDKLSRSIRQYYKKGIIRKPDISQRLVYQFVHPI
Method in brief: as §1

ETV7 = molecular target: T10, ETV7 (Homo sapiens, UniProt Q9Y603 1-341); settings: protein: recombinant; tags: N-terminal GST; dsDNA, one strand shown
T10 sequence: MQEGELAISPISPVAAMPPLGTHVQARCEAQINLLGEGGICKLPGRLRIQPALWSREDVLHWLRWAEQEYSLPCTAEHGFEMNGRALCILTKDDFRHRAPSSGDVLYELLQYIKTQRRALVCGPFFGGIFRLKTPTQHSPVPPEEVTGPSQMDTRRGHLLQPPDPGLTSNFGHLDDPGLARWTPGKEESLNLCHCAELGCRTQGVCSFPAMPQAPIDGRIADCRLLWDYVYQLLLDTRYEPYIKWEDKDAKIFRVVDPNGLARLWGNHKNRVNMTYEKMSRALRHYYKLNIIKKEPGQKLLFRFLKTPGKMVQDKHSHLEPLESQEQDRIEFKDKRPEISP
Method in brief: as §1

ELF5 = molecular target: T11, ELF5 (Homo sapiens, UniProt Q9UKW6-2 1-255); settings: protein: recombinant; tags: N-terminal GST; dsDNA, one strand shown
T11 sequence: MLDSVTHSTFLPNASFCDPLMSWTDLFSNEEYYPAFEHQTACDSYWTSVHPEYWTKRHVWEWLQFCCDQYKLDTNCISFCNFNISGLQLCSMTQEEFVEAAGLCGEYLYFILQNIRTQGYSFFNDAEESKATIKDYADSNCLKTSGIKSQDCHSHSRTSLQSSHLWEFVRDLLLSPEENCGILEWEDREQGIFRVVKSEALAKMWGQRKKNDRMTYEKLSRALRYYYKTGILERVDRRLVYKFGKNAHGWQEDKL
Method in brief: as §1

ETV3 = molecular target: T12, ETV3 (Homo sapiens, UniProt P41162-2 1-143); settings: protein: recombinant; tags: N-terminal GST; dsDNA, one strand shown
T12 sequence: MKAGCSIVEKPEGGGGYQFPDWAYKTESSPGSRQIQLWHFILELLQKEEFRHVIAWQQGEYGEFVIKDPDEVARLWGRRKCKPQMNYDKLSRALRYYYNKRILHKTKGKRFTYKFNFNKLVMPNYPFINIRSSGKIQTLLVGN
Method in brief: as §1

ETV6 = ETV6 (Homo sapiens, UniProt P41212 1-452); settings: protein: recombinant; tags: N-terminal GST; dsDNA, one strand shown
Method in brief: as §1

Sequence of ETV6 (P41212 whole entry): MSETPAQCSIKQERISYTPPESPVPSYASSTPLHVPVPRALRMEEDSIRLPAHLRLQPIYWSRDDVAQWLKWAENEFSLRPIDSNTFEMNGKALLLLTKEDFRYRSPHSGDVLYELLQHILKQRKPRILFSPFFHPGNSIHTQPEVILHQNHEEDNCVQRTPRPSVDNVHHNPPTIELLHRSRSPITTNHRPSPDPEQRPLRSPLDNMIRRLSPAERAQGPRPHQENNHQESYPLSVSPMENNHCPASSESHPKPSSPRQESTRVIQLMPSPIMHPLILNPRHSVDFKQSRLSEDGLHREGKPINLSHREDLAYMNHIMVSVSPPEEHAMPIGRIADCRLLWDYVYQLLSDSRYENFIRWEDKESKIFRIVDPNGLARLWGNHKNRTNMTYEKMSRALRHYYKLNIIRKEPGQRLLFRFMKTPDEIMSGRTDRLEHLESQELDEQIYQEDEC
Sequence of ETV1 (P50549 whole entry): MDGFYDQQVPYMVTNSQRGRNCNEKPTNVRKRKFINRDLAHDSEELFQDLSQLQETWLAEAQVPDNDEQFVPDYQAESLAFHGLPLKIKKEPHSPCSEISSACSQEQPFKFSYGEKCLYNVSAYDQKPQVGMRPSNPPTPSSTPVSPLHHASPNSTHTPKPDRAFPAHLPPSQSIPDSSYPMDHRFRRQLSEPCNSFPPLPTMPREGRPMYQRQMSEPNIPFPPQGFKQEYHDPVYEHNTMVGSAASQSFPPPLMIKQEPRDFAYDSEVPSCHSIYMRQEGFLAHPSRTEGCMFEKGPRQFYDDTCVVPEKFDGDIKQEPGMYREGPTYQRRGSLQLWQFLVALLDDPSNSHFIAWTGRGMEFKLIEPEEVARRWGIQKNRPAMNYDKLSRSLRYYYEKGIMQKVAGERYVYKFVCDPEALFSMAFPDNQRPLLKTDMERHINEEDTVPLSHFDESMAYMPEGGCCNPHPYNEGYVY
Sequence of HSF1 (Q00613 whole entry): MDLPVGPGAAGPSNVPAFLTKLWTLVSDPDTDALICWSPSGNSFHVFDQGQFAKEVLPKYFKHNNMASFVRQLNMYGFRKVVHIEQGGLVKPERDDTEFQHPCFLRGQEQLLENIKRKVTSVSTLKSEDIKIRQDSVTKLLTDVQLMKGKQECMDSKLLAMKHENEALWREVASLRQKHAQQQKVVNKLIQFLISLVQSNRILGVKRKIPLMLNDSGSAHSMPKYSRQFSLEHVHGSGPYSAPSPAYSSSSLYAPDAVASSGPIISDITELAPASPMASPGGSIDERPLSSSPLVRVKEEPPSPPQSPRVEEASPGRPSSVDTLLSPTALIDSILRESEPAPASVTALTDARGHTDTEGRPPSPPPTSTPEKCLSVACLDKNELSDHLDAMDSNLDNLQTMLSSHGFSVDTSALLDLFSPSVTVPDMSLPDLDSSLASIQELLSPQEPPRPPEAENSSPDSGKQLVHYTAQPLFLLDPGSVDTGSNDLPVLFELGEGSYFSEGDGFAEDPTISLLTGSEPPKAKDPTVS
Sequence of ETV5 (P41161 whole entry): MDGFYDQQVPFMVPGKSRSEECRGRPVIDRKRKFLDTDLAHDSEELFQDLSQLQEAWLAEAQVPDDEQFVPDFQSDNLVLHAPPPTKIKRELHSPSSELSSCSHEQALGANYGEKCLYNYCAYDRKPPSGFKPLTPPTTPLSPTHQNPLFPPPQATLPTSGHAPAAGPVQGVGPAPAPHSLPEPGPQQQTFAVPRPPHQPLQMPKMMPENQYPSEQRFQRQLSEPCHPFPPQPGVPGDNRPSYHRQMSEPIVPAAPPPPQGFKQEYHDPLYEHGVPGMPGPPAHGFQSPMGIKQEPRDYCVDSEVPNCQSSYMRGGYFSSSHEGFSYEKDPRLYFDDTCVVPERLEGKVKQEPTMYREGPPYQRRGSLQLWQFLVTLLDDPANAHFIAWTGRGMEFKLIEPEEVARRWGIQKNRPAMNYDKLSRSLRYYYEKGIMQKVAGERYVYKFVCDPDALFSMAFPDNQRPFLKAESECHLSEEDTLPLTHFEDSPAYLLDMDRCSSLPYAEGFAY
Sequence of ELF4 (Q99607 whole entry): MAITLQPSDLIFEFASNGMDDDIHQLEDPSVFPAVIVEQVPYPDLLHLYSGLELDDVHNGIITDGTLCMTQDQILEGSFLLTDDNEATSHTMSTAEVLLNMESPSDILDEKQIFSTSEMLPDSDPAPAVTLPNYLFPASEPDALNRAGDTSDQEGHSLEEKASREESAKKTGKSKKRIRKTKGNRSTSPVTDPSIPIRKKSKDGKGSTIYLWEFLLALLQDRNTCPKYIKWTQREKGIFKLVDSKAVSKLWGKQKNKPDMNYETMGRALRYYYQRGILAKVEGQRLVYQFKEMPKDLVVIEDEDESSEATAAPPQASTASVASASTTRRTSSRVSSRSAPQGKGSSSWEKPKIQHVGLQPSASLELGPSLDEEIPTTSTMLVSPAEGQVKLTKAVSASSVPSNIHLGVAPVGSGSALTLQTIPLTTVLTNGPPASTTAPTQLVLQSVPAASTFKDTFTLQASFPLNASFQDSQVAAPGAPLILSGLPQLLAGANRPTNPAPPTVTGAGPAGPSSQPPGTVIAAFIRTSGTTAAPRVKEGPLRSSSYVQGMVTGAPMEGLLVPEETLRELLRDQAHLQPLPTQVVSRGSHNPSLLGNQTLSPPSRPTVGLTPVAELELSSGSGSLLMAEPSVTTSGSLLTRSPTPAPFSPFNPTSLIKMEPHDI

ACCTCG
binding signal (FEV): 1.05 fold enrichment (6-mer frequency, TF over GST control)
binding signal (ETV5): 1.11 fold enrichment (6-mer frequency, TF over GST control)
binding signal (HSF1): 1.14 fold enrichment (6-mer frequency, TF over GST control)
binding signal (SPIC): 1.17 fold enrichment (6-mer frequency, TF over GST control)
binding signal (ELF4): 1.18 fold enrichment (6-mer frequency, TF over GST control)
binding signal (ELK4): 1.35 fold enrichment (6-mer frequency, TF over GST control)
binding signal (ETV2): 1.28 fold enrichment (6-mer frequency, TF over GST control)
binding signal (ELF3): 1.23 fold enrichment (6-mer frequency, TF over GST control)
binding signal (ETV1): 1.15 fold enrichment (6-mer frequency, TF over GST control)
binding signal (ERF): 1.2 fold enrichment (6-mer frequency, TF over GST control)
binding signal (ETV3L): 1.22 fold enrichment (6-mer frequency, TF over GST control)
binding signal (ETS2): 1.11 fold enrichment (6-mer frequency, TF over GST control)
binding signal (SPDEF): 1.06 fold enrichment (6-mer frequency, TF over GST control)
binding signal (ETV7): 1.21 fold enrichment (6-mer frequency, TF over GST control)
binding signal (ELF5): 1.06 fold enrichment (6-mer frequency, TF over GST control)
binding signal (ETV3): 1.1 fold enrichment (6-mer frequency, TF over GST control)
binding signal (ETV6): 1.09 fold enrichment (6-mer frequency, TF over GST control)
